12-LOX inh = Primary qHTS assay for inhibitors of human arachidonate 12S-lipoxygenase (ALOX12): Round 2 | Polyunsaturated fatty acid lipoxygenase ALOX12 (Homo sapiens), P18054 | 580,000 compounds, 1.1% hits | purified 12hLO, xylenol orange hydroperoxide absorbance | Potency, µM (titrated, usually from 108 µM), hits mostly inhibitors
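Purified human 12hLO (150 nM final) in 25 mM Hepes, 0.01% Triton X-100, pH 7.0 was preincubated 15 min at room temperature with compound. Then 40 uM arachidonic acid was added, 30 min. Hydroperoxide was read by Fe-XO absorbance ratio 573/405 nm.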
LDHA inh = qHTS assay for inhibitors of human lactate dehydrogenase; 480,000 compounds, 0.15% hits; L-lactate dehydrogenase A chain (Homo sapiens), P00338; activity change, % (values are at about 110 or 230 µM); purified LDHA, NADH/diaphorase-resazurin fluorescence; hits give low values; in the data active means activity change below about -30%; inconclusive means mostly about -25% to -30%
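Remaining NADH was detected by diaphorase (0.133 mg/mL) converting 37 µM resazurin to fluorescent resorufin, read at 0 and 20 minutes. The preceding 5-minute room-temperature reaction used 2 nM LDHA, 0.2 mM sodium pyruvate and 0.06 mM NADH at pH 7.4.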
ERG-DNA inh = qHTS for Small Molecule Inhibitors of the ERG Ets/DNA interaction; fluorescence polarization, His-ERG Ets domain / labelled DNA; Potency, µM (top dose mostly 76.9 µM), hits mostly inhibitors; 370,000 compounds, 0.028% hits; AID 624246, 2012; active means well fitted inhibition curve with a large enough effect in the polarisation, with a control signal flat; inconclusive means small, poorly fitted or top-dose-only effect, or effect the other way, or a change in a side signal; inactive means no such curve, though single readings can be large or run the other way; the % refers to the polarisation;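 further: polarization taken with two DNA probes labelled with fluorescein and Texas red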
Target sequence (P11308 whole entry, looked up, the tested form may be a part): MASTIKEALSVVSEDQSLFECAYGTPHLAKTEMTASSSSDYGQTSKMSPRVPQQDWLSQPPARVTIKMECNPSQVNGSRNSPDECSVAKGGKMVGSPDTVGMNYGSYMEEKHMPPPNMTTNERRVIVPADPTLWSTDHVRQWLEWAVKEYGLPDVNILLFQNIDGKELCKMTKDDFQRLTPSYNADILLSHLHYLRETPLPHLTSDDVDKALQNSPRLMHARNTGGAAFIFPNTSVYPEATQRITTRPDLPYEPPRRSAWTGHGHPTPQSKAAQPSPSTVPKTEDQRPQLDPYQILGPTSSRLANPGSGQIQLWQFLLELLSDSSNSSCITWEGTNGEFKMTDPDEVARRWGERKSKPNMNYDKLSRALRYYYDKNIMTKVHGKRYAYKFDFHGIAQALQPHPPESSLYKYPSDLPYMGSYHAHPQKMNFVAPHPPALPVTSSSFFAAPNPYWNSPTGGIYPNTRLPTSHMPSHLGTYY
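His-tagged ERG Ets domain (1 uM in the protein solution; 300mM KCl, 50mM Tris-HCl, 1mM EDTA, 1mM DTT, pH 7.5) received compound, then a probe mix of 5 nM fluorescein-DNA and 100nM Texas-615-DNA. Fluorescence polarization was read for both dyes.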
Nrf2 block = Nrf2 qHTS screen for inhibitors; A549 ARE-Fluc reporter, luciferase luminescence, 18-24 h; Potency, µM (doses to about 46 µM), actives largely listed as inhibitors; 360,000 compounds, 2.1% hits; further: nearly all actives have a fitted effect of over 60% in size
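A549 ARE_Fluc cells, 5000/well, 5% FBS OPTI-MEM; compounds in dose-response, 18-24 h at 37 °C/5% CO2; CellTiter-Fluor viability read (Ex 405/Em 525), then BugLite luciferase luminescence = Nrf2 activity.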
Nrf2 ARE act = qHTS of Nrf2 Activators. Potency, µM (titrated, usually from 46.1 µM), actives largely listed as activators. AREc32 ARE-luciferase reporter (MCF7-derived line), luminescence, 24 h. 410,000 compounds, 0.31% hits. AID 624171, 2012; further: nearly all actives have a fitted effect of over 65% in size
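Steps: seed AREc32_Fluc cells (1000/well, 5% FBS OPTI-MEM); incubate overnight at 37 deg C; add 23 nL compound; incubate 24 hr; add Steady-Glo; hold 30 min RT; read luminescence.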
A549 tox-1 = Nrf2 qHTS screen for inhibitors: counterscreen for cytotoxicity | A549 ARE-Fluc cells, CellTiter-Fluor viability, 18-24 h | AID 504648, 2011 | 390,000 compounds, 0.16% hits | Potency, µM (top dose mostly 46 µM), actives largely listed as inhibitors
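A549 ARE-Fluc cells in 5% FBS OPTI-MEM, 5000 cells/well, rested 2 h then exposed to compounds in concentration-response for 18-24 h at 37 °C. Viability by CellTiter-Fluor fluorescence (Ex 405/Em 525) after 30 min; luciferase luminescence (BugLite, 15 min, RT) read afterwards.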
FLuc enzyme inh = Nrf2 qHTS screen for inhibitors: Purified Fluc Biochemical Counterscreen for Hit Validation | shares compounds with Nrf2 block | purified firefly luciferase, luminescence inhibition | Potency, µM (titrated, usually from 57.5 µM), actives largely listed as inhibitors | 1,400 compounds, 4% hits; further: nearly all actives have a fitted effect of over 65% in size
A549 tox-2 = Nrf2 qHTS screen for inhibitors: A549 ARE-Fluc Cytotoxicity Counterscreen for Hit Validation; 1,400 compounds, 2% hits; A549 ARE-Fluc cells, cytotoxicity counterscreen; shares compounds with Nrf2 block; Potency, µM (highest dose often 46.1 µM), hits mostly inhibitors;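 further: cells exposed to compounds for 18 to 24 hours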
ARE-Fluc inh = Nrf2 qHTS screen for inhibitors: Nrf2 A549 ARE-Fluc Confirmation Assay for Hit Validation; shares compounds with Nrf2 block; A549 ARE-firefly luciferase reporter, luminescence; Potency, µM (top dose mostly 46.1 µM), most hits filed as inhibitors; 1,400 compounds, 74% hits; AID 720524, 2013; further: nearly all actives have a fitted effect of over 65% in size
Numbers stand for hits; - = inactive; ? = inconclusive; . = no result shown. Shown are actives, neighbours in structure and some others; about 2.7% of the full set was active somewhere. Unless noted, the call rests on the fitted dose curve; in most records, active means well fitted curve in the direction sought with a large enough effect; inconclusive means small, poorly fitted or top-dose-only effect, or another doubt; inactive means no such curve, though single readings can be large; an effect the other way counts as inactive or inconclusive.

SMILES	12-LOX inh	LDHA inh	ERG-DNA inh	Nrf2 block	Nrf2 ARE act	A549 tox-1	FLuc enzyme inh	A549 tox-2	ARE-Fluc inh
O=C(CN1CCOCC1)Nc1ccccc1F	-	-	-	-	-	-	.	.	.
COc1ccc(-c2nc(CN3CCN(c4ncnc5ccccc45)CC3)c(C)o2)c(OC)c1	-	-	-	8.2µM	-	?	-	-	8.2µM
Cc1ccc(S(=O)(=O)N2CCC(n3c(C)nc4cccnc43)CC2)c(C)c1	-	-	-	9.2µM	-	-	-	-	.
Cc1nc2nc(N)nn2c(C)c1CCC(=O)NCCC(C)C	-	-	.	.	.	.	.	.	.
O=C(Nc1cccc(Cl)c1)c1ccc(S(=O)(=O)NCC2CCCO2)cc1 (configuration not stated)	-	-	-	4.61µM	-	-	-	-	13µM
N#Cc1ccc(CSCc2nc(N)nc(Nc3ccccc3)n2)cc1	?	-	.	.	.	.	.	.	.
CC(C)(C)NC(=O)CSc1nc2ccc(NC(=O)CSc3nnnn3Cc3ccccc3)cc2s1	-	-	-	8.2µM	-	-	-	-	7.3µM
CCc1ccc(/C=N/O)cc1	-	-	.	.	.	.	.	.	.
Cc1cc(C)cc(-c2cccc(CN)c2)c1	-	.	.	.	.	.	.	.	.
Cn1c(=O)c2nc(SCC(=O)c3ccc(Cl)cc3)n(C)c2n(C)c1=O	?	-	.	.	.	.	.	.	.
COc1ccc(-c2nc(C#N)c(NCCc3ccc(F)cc3)o2)cc1	-	-	.	.	.	.	.	.	.
N#C/C(=C/c1ccc(N2CCCCCC2)o1)c1ccc(F)cc1	.	-	-	?	-	-	.	.	.
COC(=O)c1ccc(CSC2=NC[C@@H]3[C@@H]4C(=O)N(Cc5ccccc5)C(=O)[C@@H]4[C@](C)(C(=O)OC)N23)cc1	-	-	-	-	-	-	.	.	.
CCCCN(C)C(=O)C1CCCN(c2ncnc3onc(C)c23)C1 (configuration not stated)	-	-	-	9.2µM	-	-	-	-	2.9µM
C(=C\c1ccccn1)/c1ccccc1	?	-	.	.	.	.	-	-	10.3µM
Cc1ccc(Cl)cc1N1CCN(c2ncnc3onc(C)c23)CC1	-	-	-	20.6µM	-	-	.	.	.
COc1ccc(-c2noc3c2-c2nc(-c4c(F)cccc4F)sc2CC3)cc1	?	-	-	?	-	-	.	.	.
CN1/C(=C\C(=O)C[n+]2cccc(Br)c2)C(C)(C)c2ccccc21	-	-	-	3.3µM	-	-	-	-	4.1µM
Cc1cccc(N2CCN(C(=O)CCNS(=O)(=O)c3ccc4c(c3)CCC(=O)N4)CC2)c1C	-	-	-	5.8µM	-	.	-	-	?
O=C(NC(NC(=S)Nc1c(Cl)cc(Cl)cc1Cl)C(Cl)(Cl)Cl)OCc1ccccc1 (configuration not stated)	-	-	.	2.9µM	-	?	-	?	23µM
C(=C\c1cc(/C=C/c2ccccc2)ncn1)/c1ccccc1	-	-	-	?	-	-	.	.	.
O=C(Nc1nccs1)C1CCN(S(=O)(=O)c2ccc(F)cc2)CC1	-	-	-	-	-	-	.	.	.
